Results: PubChem BioAssay (NCATS)
Inconclusive results are not listed. Active and inactive are the calls of the source. Unless noted, calls follow the shape of the dose curve; as a rule, active = well fitted curve in the direction sought with a large enough effect; inconclusive = small, poorly fitted or top-dose-only effect, or another doubt; inactive = no such curve, though single readings can be large; an effect the other way counts as inactive or inconclusive.

Key:
[1] = Validation screen for small molecules that induce DNA re-replication in MCF 10A normal breast cells (AID 463097); also: nearly all actives have a fitted effect of over 60% in size
In short: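 Read-out is Hoechst total nuclear intensity by fluorescence scanning imager, flagging increased high-DNA-content nuclei. Compounds were incubated with MCF 10A cells for 48 hr (37 C, 5% CO2) before 40 min staining.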

[2] = target: Ubiquitin carboxyl-terminal hydrolase 2 (Homo sapiens) (UniProt O75604); test: qHTS Validation Assay for Inhibitors of Ubiquitin-specific Protease USP2a Using CHOP2 as the Reporter (AID 463106)
Sequence of Ubiquitin carboxyl-terminal hydrolase 2 (Homo sapiens) (O75604 whole entry, looked up): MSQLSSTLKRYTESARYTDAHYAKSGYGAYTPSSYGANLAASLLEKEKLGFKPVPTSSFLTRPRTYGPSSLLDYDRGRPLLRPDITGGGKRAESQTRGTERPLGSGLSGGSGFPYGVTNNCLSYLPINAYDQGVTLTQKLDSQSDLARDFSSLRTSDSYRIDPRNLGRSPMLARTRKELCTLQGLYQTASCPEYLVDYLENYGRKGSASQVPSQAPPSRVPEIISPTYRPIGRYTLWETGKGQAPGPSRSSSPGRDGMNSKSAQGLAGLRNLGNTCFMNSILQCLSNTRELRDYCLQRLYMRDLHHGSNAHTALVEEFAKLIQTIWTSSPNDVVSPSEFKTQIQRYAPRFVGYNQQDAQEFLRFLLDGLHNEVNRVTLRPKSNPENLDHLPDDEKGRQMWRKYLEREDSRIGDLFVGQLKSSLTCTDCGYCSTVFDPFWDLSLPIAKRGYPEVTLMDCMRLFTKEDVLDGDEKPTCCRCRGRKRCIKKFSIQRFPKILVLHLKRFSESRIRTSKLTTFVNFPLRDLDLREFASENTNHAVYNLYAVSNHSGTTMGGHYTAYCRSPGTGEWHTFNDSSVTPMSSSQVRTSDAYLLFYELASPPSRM
In short: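 Inhibition is expressed relative to NEM as the full-inhibition control, with concentration-response curves classed by fit quality, magnitude and activity. Enzyme (USP2 core, 10nM) meets 25nM Ub-CHOP2 after compound preincubation; readings are taken at 60min.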

[3] = target: Tumor susceptibility gene 101 protein (Homo sapiens) (UniProt Q99816); test: qHTS Validation Assay for Iinhibitors of HIV-1 Budding by Blocking the Interaction of PTAP/TSG101 (AID 485342; calls by dose curve)
Sequence of Tumor susceptibility gene 101 protein (Homo sapiens) (Q99816 whole entry, looked up, the tested form may be a part): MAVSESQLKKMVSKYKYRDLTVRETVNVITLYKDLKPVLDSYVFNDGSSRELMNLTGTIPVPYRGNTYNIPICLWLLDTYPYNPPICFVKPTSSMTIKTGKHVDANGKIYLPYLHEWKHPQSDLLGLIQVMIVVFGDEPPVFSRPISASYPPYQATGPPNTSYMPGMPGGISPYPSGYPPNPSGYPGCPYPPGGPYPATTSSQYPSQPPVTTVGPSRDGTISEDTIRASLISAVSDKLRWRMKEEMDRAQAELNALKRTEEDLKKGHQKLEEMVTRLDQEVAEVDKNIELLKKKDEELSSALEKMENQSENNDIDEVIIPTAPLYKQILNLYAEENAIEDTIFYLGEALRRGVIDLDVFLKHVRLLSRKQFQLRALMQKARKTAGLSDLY
In short: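 Fluorescence polarization of 50 nM FITC-PTAP peptide bound to 10 uM Tsg101 binding domain was read after 20 min room-temperature incubation with compounds, in 10 mM HEPES pH 7.5, 0.15 M NaCl, 0.01% Tween 20.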

[4] = qHTS Validation Assay to Find Inhibitors of Chronic Active B-Cell Receptor Signaling (AID 485345; active = well fitted curve in the direction sought with a large enough effect in the main read-out, with a control signal flat, not every such curve was filed as active; also: potency is read from the fitted curve at half-maximal effect)
In short: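 TMD8 ABC-DLBCL cells with dox-inducible green luciferase–IκBα fusion and red native luciferase; compounds 46 uM–3 nM, 4 h at 37C with doxycycline in 0.5% FBS IMDM. Green/red ratio normalized to basal and 10 uM MG-132.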

[5] = Quantitative high throughput screen for delayed death inhibitors of the malarial parasite plastid, 96 hour incubation (AID 488745); also: nearly all actives have a fitted effect of over 70% in size; also: potency is read from the fitted curve at half-maximal effect
In short: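 Readout is firefly luciferase luminescence from an integrated reporter in P. falciparum; lower signal marks inhibited growth. Cultures at 2% hematocrit and 0.1% parasitemia were treated with compound across two generations (96 h, 37 C, 5% CO2).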

[6] = Quantitative high throughput screen for delayed death inhibitors of the malarial parasite plastid, 48 hour incubation (AID 488752); also: nearly all actives have a fitted effect of over 65% in size; also: potency is read from the fitted curve at half-maximal effect
In short: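 First, compound was pinned into RPMI 1640 medium containing 0.5% Albumax. Next, reporter-parasite-infected erythrocytes were added to 2% hematocrit and 0.1% parasitemia. After 48 h at 37 C under 5% CO2, luciferase detection reagent was added and luminescence read.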

[7] = target: Thioredoxin reductase 1, cytoplasmic (Rattus norvegicus) (UniProt O89049); test: qHTS Assay for Substrates of Mammalian Selenoprotein Thioredoxin Reductase 1 (TrxR1) (AID 488772);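 also: series mostly up to about 57 µM; a drop in NADPH fluorescence below the no-compound background marks a TrxR1 substrate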
Sequence of Thioredoxin reductase 1, cytoplasmic (Rattus norvegicus) (O89049 whole entry, looked up): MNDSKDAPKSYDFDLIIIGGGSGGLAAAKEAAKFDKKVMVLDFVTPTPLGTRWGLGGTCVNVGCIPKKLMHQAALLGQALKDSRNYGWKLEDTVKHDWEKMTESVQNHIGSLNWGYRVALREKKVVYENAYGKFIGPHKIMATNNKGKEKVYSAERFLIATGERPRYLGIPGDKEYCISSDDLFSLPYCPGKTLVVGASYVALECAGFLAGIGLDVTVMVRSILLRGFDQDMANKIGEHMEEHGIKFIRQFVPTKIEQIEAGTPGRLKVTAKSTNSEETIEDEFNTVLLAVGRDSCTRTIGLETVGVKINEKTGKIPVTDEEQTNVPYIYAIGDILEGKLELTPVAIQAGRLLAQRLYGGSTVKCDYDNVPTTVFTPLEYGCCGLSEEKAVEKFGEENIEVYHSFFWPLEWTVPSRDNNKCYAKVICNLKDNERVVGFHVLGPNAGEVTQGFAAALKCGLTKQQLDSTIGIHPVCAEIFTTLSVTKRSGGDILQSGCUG
In short: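 In this dual-purpose format, potential substrates are identified from the first fluorescence read after selenite addition, not from the 8-minute delta. Rat enzyme is preincubated with NADPH and then with compound at ~22 deg C.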

[8] = target: Beta-2 adrenergic receptor (Homo sapiens) (UniProt P07550); test: qHTS validation assay of beta-arrestin-biased ligands of beta2-adrenergic receptor (AID 485366)
Sequence of Beta-2 adrenergic receptor (Homo sapiens) (P07550 whole entry, looked up): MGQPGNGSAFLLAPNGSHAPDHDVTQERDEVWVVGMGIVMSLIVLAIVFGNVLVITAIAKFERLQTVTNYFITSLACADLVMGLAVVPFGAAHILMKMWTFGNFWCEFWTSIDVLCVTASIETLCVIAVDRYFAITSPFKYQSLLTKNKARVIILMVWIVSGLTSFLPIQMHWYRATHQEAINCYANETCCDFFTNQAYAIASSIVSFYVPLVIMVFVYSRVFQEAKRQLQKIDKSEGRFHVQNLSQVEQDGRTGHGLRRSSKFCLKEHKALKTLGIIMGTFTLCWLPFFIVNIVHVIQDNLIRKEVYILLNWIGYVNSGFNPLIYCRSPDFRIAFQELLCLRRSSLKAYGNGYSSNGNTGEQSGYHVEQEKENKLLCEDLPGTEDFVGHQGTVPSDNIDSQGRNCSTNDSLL
In short: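 Agonism was measured as beta-arrestin recruitment to recombinant beta2-AR, releasing tTA to drive luciferase. Cells were exposed for 18 hr at 37 degrees C to a series up to 46 microM. %Activity from corrected luminescence gave concentration-response curves.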

[9] = target: DNA polymerase III PolC-type (Bacillus subtilis (strain 168)) (UniProt P13267); test: qHTS Validation Assay for the Inhibitors of DNA Replication in Gram-Positive Bacteria (AID 485295);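 also: reconstituted holoenzyme with PolC plus beta clamp SSB and primase; PicoGreen fluorescence of double-stranded DNA made on primed circular M13 template; series mostly up to about 57 µM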
Sequence of DNA polymerase III PolC-type (Bacillus subtilis (strain 168)) (P13267 whole entry, looked up): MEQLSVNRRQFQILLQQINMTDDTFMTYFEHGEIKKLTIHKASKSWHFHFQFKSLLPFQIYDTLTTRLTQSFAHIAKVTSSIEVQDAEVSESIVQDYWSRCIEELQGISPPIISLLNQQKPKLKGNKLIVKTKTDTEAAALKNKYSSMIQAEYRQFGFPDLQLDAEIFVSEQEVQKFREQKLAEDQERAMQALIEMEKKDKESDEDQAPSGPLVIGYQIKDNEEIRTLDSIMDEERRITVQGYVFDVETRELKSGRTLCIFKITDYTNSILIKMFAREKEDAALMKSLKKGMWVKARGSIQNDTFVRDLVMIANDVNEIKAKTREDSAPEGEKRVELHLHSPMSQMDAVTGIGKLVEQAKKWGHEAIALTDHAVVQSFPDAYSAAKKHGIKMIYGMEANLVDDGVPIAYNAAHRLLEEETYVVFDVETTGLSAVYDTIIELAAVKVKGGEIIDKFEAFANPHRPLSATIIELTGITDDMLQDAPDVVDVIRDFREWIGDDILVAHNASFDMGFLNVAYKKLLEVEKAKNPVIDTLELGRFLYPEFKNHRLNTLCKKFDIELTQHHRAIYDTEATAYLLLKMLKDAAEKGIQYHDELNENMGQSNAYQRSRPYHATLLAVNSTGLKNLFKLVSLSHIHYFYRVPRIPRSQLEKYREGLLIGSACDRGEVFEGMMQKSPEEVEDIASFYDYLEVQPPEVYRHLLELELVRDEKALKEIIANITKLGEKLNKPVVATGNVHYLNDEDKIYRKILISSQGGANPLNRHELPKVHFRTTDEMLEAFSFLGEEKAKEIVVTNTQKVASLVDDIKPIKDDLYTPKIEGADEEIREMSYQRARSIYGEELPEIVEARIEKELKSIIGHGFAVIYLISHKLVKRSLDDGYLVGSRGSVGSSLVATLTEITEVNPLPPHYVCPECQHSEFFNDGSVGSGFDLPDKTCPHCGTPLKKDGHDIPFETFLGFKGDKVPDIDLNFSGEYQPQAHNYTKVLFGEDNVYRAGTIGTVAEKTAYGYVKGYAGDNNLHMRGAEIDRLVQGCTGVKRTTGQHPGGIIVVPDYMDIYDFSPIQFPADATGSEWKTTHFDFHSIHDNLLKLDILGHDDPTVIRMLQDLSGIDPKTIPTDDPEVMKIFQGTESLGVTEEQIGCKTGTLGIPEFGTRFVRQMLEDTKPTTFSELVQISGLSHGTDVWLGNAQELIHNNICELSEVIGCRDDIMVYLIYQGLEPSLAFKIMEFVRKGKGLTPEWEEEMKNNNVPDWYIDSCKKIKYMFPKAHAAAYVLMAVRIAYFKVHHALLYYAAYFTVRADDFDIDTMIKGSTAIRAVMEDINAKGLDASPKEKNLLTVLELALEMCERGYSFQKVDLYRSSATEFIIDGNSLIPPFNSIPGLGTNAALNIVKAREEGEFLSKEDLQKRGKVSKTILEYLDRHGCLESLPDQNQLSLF
In short: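 Double-stranded DNA product detected by PicoGreen fluorescence after EDTA quench. Compound incubated with B. subtilis holoenzyme (PolC, beta subunit, SSB, primase) before substrate addition; primed replication of M13Gori with dNTPs and NTPs at room temperature; DMSO defines 0% inhibition.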

[10] = target: ATP-dependent 6-phosphofructokinase (Trypanosoma brucei brucei) (UniProt O15648); test: qHTS Validation Assay to Find Inhibitors of T. brucei phosphofructokinase (AID 485368); details: outcome: dose series up to 57.5 µM
Sequence of ATP-dependent 6-phosphofructokinase (Trypanosoma brucei brucei) (O15648 whole entry, looked up): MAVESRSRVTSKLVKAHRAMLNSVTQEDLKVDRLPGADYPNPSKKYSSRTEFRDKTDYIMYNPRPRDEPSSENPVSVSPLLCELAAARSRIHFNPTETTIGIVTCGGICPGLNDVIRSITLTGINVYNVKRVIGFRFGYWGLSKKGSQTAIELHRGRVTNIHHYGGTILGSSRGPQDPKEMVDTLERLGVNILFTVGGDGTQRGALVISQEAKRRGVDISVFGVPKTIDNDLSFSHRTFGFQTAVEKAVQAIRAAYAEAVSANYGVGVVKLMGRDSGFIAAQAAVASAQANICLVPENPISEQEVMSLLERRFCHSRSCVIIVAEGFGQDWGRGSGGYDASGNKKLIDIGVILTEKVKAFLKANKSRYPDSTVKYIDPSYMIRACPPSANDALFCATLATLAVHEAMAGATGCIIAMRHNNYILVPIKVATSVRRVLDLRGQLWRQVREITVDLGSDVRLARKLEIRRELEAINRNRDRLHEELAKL
In short: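 ADP-Glo luminescence, two-step: residual ATP depleted, then ADP converted to ATP for luciferase. Enzyme 1.25 nM, F6P 0.5 mM, ATP 0.1 mM, pH 8.0 TEA buffer, 45 min RT. Curves fitted and classed by quality and efficacy.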

Measured: Potency

CCN(CC)CCNC(=O)c1cc(S(C)(=O)=O)ccc1OC
inactive: [1] | [2] | [3] | [4] | [5] | [6] | [7]

OC(CCN1CCCCC1)(c1ccccc1)C1CCCCC1 (configuration not stated)
inactive: [1] | [2] | [3] | [7]

CN(C)C(=O)Oc1ccc[n+](C)c1
inactive: [1] | [2] | [3] | [4] | [6] | [7]

C[N+](C)(C)CCOC(=O)CCC(=O)OCC[N+](C)(C)C
inactive: [1] | [2] | [3] | [4] | [8] | [5] | [6] | [7]

Cc1ccc(=O)n(-c2ccccc2)c1
inactive: [1] | [2] | [3] | [4] | [8] | [7]

CN(C(=O)CCCOc1ccc2[nH]c(=O)ccc2c1)C1CCCCC1
inactive: [1] | [2] | [9] | [3] | [7]

CCCN1C[C@H](CSC)C[C@@H]2c3cccc4[nH]cc(c34)C[C@H]21
inactive: [1] | [2] | [3] | [8] | [10] | [7]

COCCOC(=O)C1=C(C)NC(C)=C(C(=O)OC(C)C)C1c1cccc([N+](=O)[O-])c1 (configuration not stated)
active: [4] 9.2 µM
inactive: [1] | [2] | [3] | [8]

NC(Cc1ccc(Cl)cc1)C(=O)O (configuration not stated)
inactive: [1] | [2] | [3] | [8] | [10] | [7]

CCCOc1ccccc1-c1nc2n[nH]nc2c(=O)[nH]1
inactive: [1] | [2] | [3] | [4] | [10] | [6] | [7]

NS(=O)(=O)c1cc2c(cc1Cl)NC(C1CC3C=CC1C3)NS2(=O)=O (configuration not stated)
inactive: [1] | [2] | [3] | [4] | [6] | [7]

OCCN1CCN(CCCN2c3ccccc3C=Cc3ccccc32)CC1
active: [5] 13.1 µM
inactive: [1] | [2] | [3] | [4] | [8]

O=C(O)CP(=O)(O)O
inactive: [1] | [2] | [3] | [8] | [6] | [7]

CCOC(=O)c1cnc2c(cnn2CC)c1NN=C(C)C
inactive: [1] | [2] | [3] | [4] | [5] | [7]

Cc1nnc(SCC2=C(C(=O)O)N3C(=O)[C@@H](NC(=O)Cn4cnnn4)[C@H]3SC2)s1
inactive: [1] | [9] | [3] | [4] | [5] | [7]

C[C@]12CCC(=O)C=C1CC[C@@H]1[C@@H]2C(=O)C[C@@]2(C)[C@H]1CC[C@]2(O)C(=O)CO
inactive: [1] | [2] | [3] | [8] | [5] | [7]

c1cnc(N2CCN(Cc3ccc4c(c3)OCO4)CC2)nc1
inactive: [1] | [2] | [3] | [4] | [5] | [7]

NC/C=C/C(=O)O
inactive: [1] | [2] | [3] | [4] | [8]

Cc1ccc(S(=O)(=O)NC(=O)NN2CCCCCC2)cc1
inactive: [1] | [2] | [3] | [8] | [7]

CNC1(C)C2CCC(C2)C1(C)C (configuration not stated)
inactive: [1] | [2] | [3] | [4] | [8] | [10] | [5] | [7]

COc1ccc([C@@H]2Sc3ccccc3N(CCN(C)C)C(=O)[C@@H]2OC(C)=O)cc1
inactive: [1] | [2] | [3] | [4] | [8] | [5] | [6] | [7]

C[C@H](CS)C(=O)N1CCC[C@H]1C(=O)O
inactive: [1] | [9] | [3] | [8] | [6]

C[C@]12C=CC(=O)C=C1CC[C@H]1[C@@H]3C[C@@H](O)[C@](O)(C(=O)CO)[C@@]3(C)C[C@H](O)[C@@]12F
inactive: [1] | [2] | [3] | [8] | [10] | [5] | [6] | [7]

C[C@@H](O)[C@H]1C(=O)N2C(C(=O)O)=C(SCCN=CN)C[C@H]12
inactive: [2] | [9] | [3] | [4] | [8] | [7]

COC(=O)C1=C(C)NC(C)=C(C(=O)OC(C)(C)CN(C)CCC(c2ccccc2)c2ccccc2)C1c1cccc([N+](=O)[O-])c1 (configuration not stated)
inactive: [2] | [9] | [3] | [8] | [10] | [7]

CC(C)(C)c1ccc(C(=O)CCCN2CCC(OC(c3ccccc3)c3ccccc3)CC2)cc1
inactive: [2] | [9] | [3] | [8] | [7]

CN(C)[C@@H]1C(=O)C(C(N)=O)=C(O)[C@@]2(O)C(=O)C3=C(O)c4c(O)ccc(Cl)c4[C@@H](O)[C@H]3C[C@@H]12
inactive: [2] | [9] | [3] | [4] | [8] | [7]

Cc1ccc(/C(=C\CN2CCCC2)c2ccccn2)cc1
inactive: [2] | [9] | [3] | [4] | [10] | [6] | [7]

COCC(=O)O[C@]1(CCN(C)CCCc2nc3ccccc3[nH]2)CCc2cc(F)ccc2[C@@H]1C(C)C
active: [6] 5.86 µM
inactive: [2] | [3] | [8] | [7]

COc1ccc2c(c1OC)C(=O)O[C@@H]2[C@H]1c2c(cc3c(c2OC)OCO3)CCN1C
inactive: [2] | [9] | [3] | [8] | [7]

C[n+]1cc2c3c(ccc2c2ccc4cc5c(cc4c21)OCO5)OCO3
inactive: [2] | [7]

CCCCNc1c(C(=O)OCC)c(C)nc2c1cnn2CC
inactive: [2] | [3]

c1cc(CN2CCCCC2)cc(OCCCNc2nc3ccccc3s2)c1
active: [5] 2.94 µM | [6] 8.28 µM
inactive: [2] | [9] | [3] | [8] | [7]

CN(C)CCCN1c2ccccc2Sc2ccc(C(F)(F)F)cc21
inactive: [2] | [9] | [3] | [4] | [8] | [7]

Nc1nc(N)c2nc(-c3ccccc3)c(N)nc2n1
inactive: [2] | [9] | [3] | [7]
